Compound activity (PubChem)
Hits are enriched below; roughly 3.1% of the tested compounds scored in any of these assays.
Mcl1 Noxa PPI = Mcl-1/Noxa binding inhibitors, primary screen, biochemical, TR-FRET, 1536-well | TR-FRET Mcl-1/Noxa peptide binding, 2 h | AID 1022, 2008 | inhibition, % at 21.7 µM | 220,000 compounds, 1.5% hits;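 active = compounds that cut the protein-peptide binding signal by more than 50% relative to plate controls in a single-dose test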;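 note: His-tagged Mcl-1 with rhodamine Noxa BH3 peptide and terbium anti-His antibody; 0% = Mcl-1 plus Noxa peptide wells and 100% = peptide-only wells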
Target sequence (Q07820 whole entry, looked up): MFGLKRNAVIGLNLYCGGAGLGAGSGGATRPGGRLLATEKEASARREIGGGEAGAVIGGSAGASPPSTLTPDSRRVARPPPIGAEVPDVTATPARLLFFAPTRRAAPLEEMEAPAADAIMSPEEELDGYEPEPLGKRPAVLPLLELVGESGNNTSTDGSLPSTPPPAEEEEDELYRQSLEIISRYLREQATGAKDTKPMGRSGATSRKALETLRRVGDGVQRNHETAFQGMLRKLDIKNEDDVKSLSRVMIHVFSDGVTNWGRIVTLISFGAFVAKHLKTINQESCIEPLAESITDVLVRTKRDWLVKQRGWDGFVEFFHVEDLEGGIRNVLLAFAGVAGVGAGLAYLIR
14-3-3 Bad inh = inhibitors of 14-3-3 zeta/Bad binding, primary screen, biochemical, TR-FRET, bovine 14-3-3 zeta; 220,000 compounds, 0.71% hits; 14-3-3 protein zeta/delta (Bos taurus), P63103; inhibition, % at 21.7 µM; AID 781, 2007; TR-FRET 14-3-3zeta/Dy647-pBad peptide displacement, 1 h;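 active = inhibition above about 70%, limit read from the data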;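 note: 0% = full 14-3-3 plus peptide FRET controls and 100% = background without 14-3-3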
Mcl1 Bid PPI = Mcl-1/Bid binding inhibitors, primary screen, biochemical, TR-FRET, 1536-well; Induced myeloid leukemia cell differentiation protein Mcl-1 (Homo sapiens), Q07820; TR-FRET Mcl-1/Bid-Dy647 peptide binding; inhibition, % at 21.7 µM; 220,000 compounds, 0.97% hits; AID 1021, 2008;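 active = compounds that cut the binding signal by more than half at the single screening dose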;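 note: His-tagged Mcl-1 with europium anti-His antibody binding Bid BH3 peptide; 0% = Mcl-1 plus peptide wells and 100% = peptide-only wells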
NCF1 inh = p47phox/p22phox peptide binding inhibitors, primary screen, biochemical, uHTS, NADPH oxidase regulatory subunit. Neutrophil cytosol factor 1 (Homo sapiens), P14598. fluorescence polarization, 2 h. inhibition, % at 24.7 µM. 220,000 compounds, 0.53% hits. AID 1274, 2008;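 active = inhibition above about 30%, limit read from the data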;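 note: 0% = p47phox with labelled peptide and 100% = labelled peptide alone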
Bim-Mcl-1 = inhibitors of Bim peptide binding to Mcl-1, primary screen, biochemical, bead-based flow cytometry, multiplex; inhibition, % at 10 µM; Bim peptide-Mcl-1 binding; 190,000 compounds, 0.1% hits; in the data active = inhibition above about 40%;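 note: 0% = no compound tracer wells and 100% = peptide blocker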
Active calls of the source: *; / = no result given; [ ] = another dose, or the depositor's remark.

SMILES | Mcl1 Noxa PPI | 14-3-3 Bad inh | Mcl1 Bid PPI | NCF1 inh | Bim-Mcl-1
Cc1ccc(NC(=O)c2ccc(COc3ccc4c(c3)CCC4)cc2)c(C)c1 | -13 | 1 | 3 | -11 | 0
COc1ccc(/C=C2\SC(=S)N(CC(=O)OCC(=O)Nc3ccc(C)cc3Cl)C2=O)cc1 | 1 | -3 | -3 | / | -3
CCOC(=O)C1C(c2cccs2)NC(=O)N(C)C1(O)C(F)(F)F (stereo not drawn) | 0 | -13 | 61* | -7 | -1
COc1ccc(-c2c(C(F)(F)F)oc3cc(OCC(=O)Nc4ccccc4C(F)(F)F)ccc3c2=O)cc1OC | -21 | -7 | -13 | 31* | -3
Fc1ccc(NC(=S)NCCc2ccccn2)cc1 | 5 | -6 | -39 | -8 | 1
O=C(COC(=O)c1c(F)cccc1F)c1ccc[nH]1 | 8 | -6 | -13 | -8 | /
C#CCOCCOCCOCCNc1nc(N2CCN(C(=O)[C@H]([C@@H](C)CC)n3cc(CCCN=C(N)N)nn3)CC2)nc(N2CCN(C(=O)[C@H](C)n3cc(CCCN=C(N)N)nn3)CC2)n1 | 36 | 75* | 45 | 10 | -4
CN(C)S(=O)(=O)N1CCN(c2cccc(Cl)c2)CC1 | 55* | -20 | -8 | -3 | 9
COc1cc(S(=O)(=O)NCCN2CCOCC2)ccc1-n1cnnn1 | 11 | 15 | -15 | -2 | 0
COc1ccc(C2(CNC(=O)c3ccc(OCC(C)C)cc3)CCOCC2)cc1 | -1 | 1 | 12 | -2 | -13
CCOc1cc(N2CCOCC2)c(OCC)cc1NC(C)C(=O)N1CCN(CC)CC1 (stereo not drawn) | 28 | 16 | 5 | 67* | 4
CC(NC(=O)CSc1nnc(-c2cccnc2)n1N)c1ccccc1 (stereo not drawn) | -3 | -9 | -46 | -19 | 1
CC(C)[C@H](NC(=O)c1ccco1)C(=O)OCc1cc(=O)n2c(n1)sc1ccccc12 | 60* | 30 | -30 | / | -1
CN(C)C(=O)OCC1COc2ccccc2O1 (stereo not drawn) | 6 | 6 | -1 | -10 | /
FC(F)(F)c1cccc(N2CCN(CC3CC4C=CC3C4)CC2)c1 (stereo not drawn) | 14 | 83* | 25 | -2 | 1
CC(=O)c1cccc2c(O)c(C3=Nc4ccccc4C3=O)[nH]c12 | 62* | -14 | -39 | 3 | 2
O=C(CNS(=O)(=O)c1ccc(C(=O)N2CCCCC2)cc1)N1CCCCC1 | 8 | 9 | -8 | -10 | -5
Cc1ccc2nc(Nc3nc(C)cc(-c4ccccc4)n3)[nH]c(=O)c2c1 | -2 | 17 | 15 | -4 | /
O=C(Nc1nc(-c2ccccn2)cs1)C1CC(=O)N(c2ccc3c(c2)OCCO3)C1 (stereo not drawn) | 71* | -13 | -94 | -4 | 0
C/C(=N/NC(=O)c1ccc2c(c1)OCO2)c1ccc(NC(=O)C(F)(F)F)cc1 | -58 | 86* | 31 | 34* | 0
C=CC#CC[N+]1(CC#Cc2ccccc2)CCOCC1 | 28 | -291 | -20 | 61* | -11
CCN1CCN(CC(=O)Nc2nc3ccc(OC)cc3s2)CC1 | 25 | 79*[fluorescence artefact?] | 35 | -6 | -2
COc1ccccc1N1CCN(CC(=O)NCC2CCCO2)CC1 (stereo not drawn) | 33 | 75* | 47 | 0 | -16
CCn1nc(C(=O)OC(C(=O)c2c[nH]c3ccccc23)c2ccccc2)c2ccccc2c1=O (stereo not drawn) | -37 | -15 | -40 | -97 | 1
COc1ccc(-c2cc(-c3ccc(OC)cc3)nc(-c3ccc4c(c3)NC(=O)CO4)c2)cc1 | -6 | -1 | -13 | -17 | 0
SMILES | Mcl1 Noxa PPI | 14-3-3 Bad inh | Mcl1 Bid PPI | NCF1 inh | Bim-Mcl-1
O=C(NCC1COc2ccccc2O1)C1CCN(S(=O)(=O)c2cccc3nsnc23)CC1 (stereo not drawn) | 14 | 85* | -6 | -4 | -2
CC(=O)c1ccc(C(=O)N2CCCC(CCC(=O)N(C)CCc3ccccn3)C2)s1 (stereo not drawn) | 13 | -1 | -23 | -8 | 1
COc1ccc([C@H]2CC(=O)c3c(O)cc(O)cc3O2)cc1O | -3 | 0 | -4 | -18 | /
COc1cc(/C=C2/C(=O)c3cccc([N+](=O)[O-])c3C2=O)c(Br)cc1O | 88* | -8 | -28 | -74 | 6
Cc1ccccc1-n1sc2cc(F)ccc2c1=O | 16 | -29 | -91 | 102* | -4
COC(=O)c1cccc(OCC(O)Cn2cnc3cc(C)c(C)cc32)c1 (stereo not drawn) | 12 | -14 | -5 | -3 | 0
